Source: PubChem BioAssay
The entries come from a sample that favours hits as a whole.
ERG-DNA inh: blocks human ERG Ets domain binding to DNA; P11308; fluorescence polarization, His-ERG Ets domain / labelled DNA; Potency, µM (titrated, usually from 76.9 µM), most hits filed as inhibitors; 370,000 tested, 0.028% active; AID 624246; active means well fitted inhibition curve with a large enough effect in the polarisation, with a control signal flat; inconclusive means small, poorly fitted or top-dose-only effect, or effect the other way, or a change in a side signal; inactive means no such curve, though single readings can be large or run the other way; the % refers to the polarisation;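 further: polarization taken with two DNA probes labelled with fluorescein and Texas red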
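His-tagged ERG Ets domain (1 uM in the protein solution; 300mM KCl, 50mM Tris-HCl, 1mM EDTA, 1mM DTT, pH 7.5) received compound, then a probe mix of 5 nM fluorescein-DNA and 100nM Texas-615-DNA. Fluorescence polarization was read for both dyes.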
Giardia kill: Giardia lamblia killing; Giardia lamblia trophozoite viability; activity change, % at 7.66 µM, hits read low; 340,000 tested, 0.15% active; AID 540267; in the data active means activity change below about -80%; inconclusive means between about -30% and that limit;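 further: parasites exposed to compound for two days anaerobically before the ATP read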
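Compounds were tested on trophozoites seeded at 100 cells/well and held 48 hrs at 37 deg C anaerobically. An ATP-based luminescent kit measured the remaining live cells.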
Integrin act MD: activates integrin-mediated alleviation for muscular dystrophy. 350,000 tested, 0.064% active. Potency, µM (doses to about 38.3 µM), hits mostly activators. alpha7betagal myoblasts, beta-gal FDG fluorescence, 48 h; further: nearly all actives have a fitted effect of over 60% in size
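Alpha7betagal+/- myoblasts (passage 13) were plated 16-24 hr, then exposed to compounds (1:260 dilution of DMSO stock) for 48 hours at 37C. After MPER lysis, β-galactosidase reporter activity was read as FDG fluorescence (ex 480/em 540) after 30 minutes.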
RORgamma inh: blocks mouse ROR gamma transcriptional activity | AID 2551 | 310,000 tested, 5.4% active | Drosophila S2 Gal4-RORgamma UAS-luciferase reporter, 20 h | Potency, µM (series often up to 53.6 µM), actives largely listed as inhibitors | P51450; further: nearly all actives have a fitted effect of over 60% in size
Target sequence (P51450 whole entry, looked up, the tested form may be a part): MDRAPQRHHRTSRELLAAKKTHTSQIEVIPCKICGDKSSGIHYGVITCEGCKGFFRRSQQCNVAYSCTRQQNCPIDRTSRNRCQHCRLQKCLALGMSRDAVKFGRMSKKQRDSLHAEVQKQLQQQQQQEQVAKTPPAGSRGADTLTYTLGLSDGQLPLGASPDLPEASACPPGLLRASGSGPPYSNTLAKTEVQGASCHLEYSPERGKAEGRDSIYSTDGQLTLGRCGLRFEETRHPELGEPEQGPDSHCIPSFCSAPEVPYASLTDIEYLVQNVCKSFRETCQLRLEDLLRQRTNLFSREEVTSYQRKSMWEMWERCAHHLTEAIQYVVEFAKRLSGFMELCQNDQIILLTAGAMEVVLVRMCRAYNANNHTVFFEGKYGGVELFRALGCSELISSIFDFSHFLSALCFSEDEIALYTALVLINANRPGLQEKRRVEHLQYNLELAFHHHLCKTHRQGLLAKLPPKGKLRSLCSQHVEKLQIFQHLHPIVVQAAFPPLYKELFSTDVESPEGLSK
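ROR gamma transcriptional activity was tracked as Gal4-UAS luciferase output in stably transfected Drosophila Schneider cells, with compound added 1 hr before 700 uM copper sulfate induction and a 20 hr ambient-temperature incubation.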
Gal4-VP16 FLuc: inhibits Gal4-VP16 luciferase reporter, ROR gamma counter-screen. Drosophila S2 Gal4-VP16 UAS-luciferase, luminescence, 20 h. Potency, µM (doses to about 53.6 µM), most hits filed as inhibitors. 310,000 tested, 3.5% active. AID 2546;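 further: Gal4-VP16 expression switched on by copper sulfate through the metallothionein promoter; nearly all actives have a fitted effect of over 50% in size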
Hits are given with their value; 0 = inactive; ? = inconclusive; - = no result given; [ ] = another dose, or the depositor's remark. Unless noted, the call rests on the fitted dose curve; in most records, active means well fitted curve in the direction sought with a large enough effect; inconclusive means small, poorly fitted or top-dose-only effect, or another doubt; inactive means no such curve, though single readings can be large; an effect the other way counts as inactive or inconclusive.

SMILES	ERG-DNA inh	Giardia kill	Integrin act MD	RORgamma inh	Gal4-VP16 FLuc
CCn1c(-c2csc(-c3ccc(Cl)cc3)n2)n[nH]c1=S	0	0	0	1.3µM	?
CCc1c(C2(O)CCCCC2)[nH]c2ncccc12	0	0	10µM	-	-
Cc1ccc(OCC(=O)N2CCCCC2C)c([N+](=O)[O-])n1 (centres undefined)	0	0	0	-	-
C/C(=N\NC(=O)c1n[nH]c2c1CCC2)c1cccs1	0	0	0	2.51µM	3.55µM
COc1ccc(NC(=S)NC23CC4CC(CC(C4)C2)C3)cc1OC	0	0	0	1.26µM	3.55µM
CCN(CC)C(=O)CSc1nnc(-c2cc(-c3ccc(Cl)cc3)nc3ccccc23)o1	0	0	0	0	0
COC(=O)N[C@@H](/C=C/c1ccccc1)C[N+](=O)[O-]	-	-	-	0	0
CCc1cccc(NC(=O)CN2C(=O)COc3ccc(S(=O)(=O)N4CCC(C)CC4)cc32)c1	0	-	-	-	-
C=CCc1ccc(OCCn2cccc2C=O)c(OC)c1	0	0	0	0.63µM	0.56µM
CC(/C=C/c1ccc2c(c1)OCO2)=N/NC(=O)c1ccc(C)nc1	0	0	0	7.94µM	7.94µM
C[C@@H](/C=C/c1ccc2ccccc2c1)C1COC(=O)C[C@H]1O (some centres undefined)	-	0	-	0	0
COCCCNC(=S)Nc1ccc(C)cc1	0	0	0	?	0
Cc1cc(C(=O)COC(=O)Cc2n[nH]c(=O)c3ccccc23)c(C)n1-c1ccc2c(c1)OCO2	0	0	0	0	18µM
Cc1nc2nc(NC(=O)CC(C)C)[nH]n2c(=O)c1Cc1ccccc1	0	-	-	-	-
O=C(O)CN=C(NS(=O)(=O)c1ccccc1)c1ccccc1	0	0	0	0	0
CC[C@@H](c1ccccc1)n1c(=O)n2n(c1=O)[C@H]1[C@H](O)[C@H]3O[C@@H]3/C(=N/OCC(C)C)[C@@H]1CC2	-	-	-	0[10 µM]	0[10 µM]
Cc1ccc(-n2ncc3c(NNC(=O)c4ccco4)ncnc32)cc1C	0	0	0	3.5µM	7.1µM
COC(=O)c1ccccc1NC(=O)C1=CC(c2ccc3c(c2)OCO3)=NS(=O)(=O)N1C	0	-	-	-	-
CCOCCC(=O)Nc1cc(Cl)ccc1OC	0	0	0	?	0
CC1CCCN(Cc2c(O)ccc3c(=O)c(-c4nc5ccccc5s4)c(N)oc23)C1 (centres undefined)	0	0	0	25.1µM	?
O=C1C(C=Nc2ccc(F)cc2)=C(O)c2ccccc21	0	0	0	0	0
COC(=O)c1ccc(NC(=S)NCC2CC2)cc1	0	0	0	11µM	?
Cc1nn(-c2nnc(C)c(=O)[nH]2)c(C)c1SCC(=O)Nc1ccc(F)cc1	0	0	0	?	0
O=C(CCCCl)NC(=S)Nc1ccc(N2CCOCC2)cc1	0	0	0	2.2µM	?
CCCCCCc1c(C)nc(-n2[nH]c(C)c(CCO)c2=O)[nH]c1=O	0	0	0	3.5µM	16µM
SMILES	ERG-DNA inh	Giardia kill	Integrin act MD	RORgamma inh	Gal4-VP16 FLuc
Nc1nonc1C(=O)N/N=C/c1ccc(-c2cccc([N+](=O)[O-])c2)o1	0	0	0	0	0
Cc1cccc(NC(=O)c2ccc(OCc3c(C)noc3C)cc2)n1	0	0	0	-	-
O=C(NNc1ccc([N+](=O)[O-])cc1)c1ccccc1Cl	0	0	0	0	0
COC(=O)N/N=C/c1sc(N2CCCCC2)nc1-c1cccs1	0	0	0	10µM	0.79µM
CCn1c(O)c(N=NC2=NC(=O)CS2)c2ccccc21	0	0	0	10µM	?
Cc1cc2c(nc1C)CCCN2CC(O)CN1CCCc2nc(C)c(C)cc21	-	-	-	0[10 µM]	0[10 µM]
Cn1cnc([N+](=O)[O-])c1Oc1ccccc1	0	0	0	0	0
O=C(Oc1c(Cl)cc(Cl)c2cccnc12)c1cccc([N+](=O)[O-])c1	0	0	0	0.28µM	-
COc1ccc2nc(N=Nc3ccc(O)c4ccccc34)sc2c1	0	0	0	1.58µM	5.01µM
CC(C)CC(=O)Nc1ncc([N+](=O)[O-])s1	0	-93.0	0	0	?
COc1cc(C)c(NC(=S)Nc2ccc(C)c(Cl)c2)cc1OC	0	0	0	11µM	?
COc1ccc(C2/C=C\CN(C(=O)CC(C)(C)C)C(C)C(=O)N2Cc2ccc(F)cc2)cc1 (centres undefined)	-	0	-	?	0
N#C/C(=C(/O)c1ccc([N+](=O)[O-])o1)c1nc2ccccc2[nH]1	0	-92.0	0	0	0
